Gal4-VP16 FLuc = counter-screen for ROR gamma inhibitors: Gal4-VP16 reporter; Potency, µM (series often up to 53.6 µM), for the others: at the highest dose activity, negative = inhibition, actives largely listed as inhibitors; 3.5% of 310,000 active; AID 2546; Drosophila S2 Gal4-VP16 UAS-luciferase, luminescence, 20 h;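 note: Gal4-VP16 expression switched on by copper sulfate through the metallothionein promoter; nearly all actives have a fitted effect of over 50% in size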
Luc counter = blocks Kinase-Glo luciferase, a counter-screen artifact; Q27757; Kinase-Glo luciferase, ATP luminescence, 8 min; 0.28% of 200,000 active; Potency, µM (highest dose often 38.3 µM), for the others: at the highest dose activity change, negative = inhibition, most hits filed as inhibitors; AID 1379; note: nearly all actives have a fitted effect of over 60% in size
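Recombinant Kinase-Glo luciferase, 10 uM ATP (linear range), luciferin; imidazole pH 7.2 / KCl / MgCl2 / Tween / BSA buffer; 8 min RT; luminescence.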
RORg inh = ROR gamma (mouse) transcription inhibition; P51450; Drosophila S2 Gal4-RORgamma UAS-luciferase reporter, 20 h; Potency, µM (series often up to 53.6 µM), without a hit: top-dose activity change, negative = inhibition, most hits filed as inhibitors; 5.4% of 310,000 active; AID 2551; note: nearly all actives have a fitted effect of over 60% in size
Target sequence (P51450 whole entry, looked up, the tested form may be a part): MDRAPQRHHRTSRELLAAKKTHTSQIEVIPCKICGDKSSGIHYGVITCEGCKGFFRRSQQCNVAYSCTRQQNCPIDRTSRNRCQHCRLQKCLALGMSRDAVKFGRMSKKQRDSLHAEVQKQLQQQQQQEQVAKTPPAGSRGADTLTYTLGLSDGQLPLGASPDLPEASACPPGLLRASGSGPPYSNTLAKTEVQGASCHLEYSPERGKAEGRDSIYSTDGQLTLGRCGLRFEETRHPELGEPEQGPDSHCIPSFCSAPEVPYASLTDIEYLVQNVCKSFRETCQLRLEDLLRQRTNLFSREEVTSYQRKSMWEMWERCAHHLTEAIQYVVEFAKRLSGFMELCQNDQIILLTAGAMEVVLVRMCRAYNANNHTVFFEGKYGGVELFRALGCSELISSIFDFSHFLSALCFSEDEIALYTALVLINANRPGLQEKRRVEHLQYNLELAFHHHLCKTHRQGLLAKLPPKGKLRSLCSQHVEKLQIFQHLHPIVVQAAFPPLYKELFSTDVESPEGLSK
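Drosophila Schneider cells stably carrying a metallothionein-driven Gal4 DBD–ROR gamma fusion and a UAS-Photinus luciferase reporter were exposed to compound for 1 hr, then induced with copper sulfate (700 uM final) for 20 hr at ambient temperature before luminescence reading.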
The depositor's hits bear a star; u = inconclusive; x = no result given; [ ] = remark or other dose. Most compounds without a hit are left out; they make up all but 6.2% or so of the library. Calls come from the whole dose curve; as a rule, active = well fitted curve in the direction sought with a large enough effect; inconclusive = small, poorly fitted or top-dose-only effect, or another doubt; inactive = no such curve, though single readings can be large; an effect the other way counts as inactive or inconclusive. % is set by controls: 0 for no effect and ±100 for the full control effect; potency is the fitted concentration of half-maximal effect.

SMILES	Gal4-VP16 FLuc	Luc counter	RORg inh
O=C(Nc1cc(Cl)cc(Cl)c1)C1CCC(=O)N1Cc1ccccc1Cl (configuration not stated)	15.8µM*	-0.7%	u
S=c1[nH]nc(C2CCCCC2)n1/N=C/c1cccs1	u	-5.0%	14.1µM*
Cc1ccc(OCCNC(=O)/C=C/c2ccco2)cc1C	-2.8%	x	10.8%
Cc1cc(C)n2nc(C(=O)Nc3ccc4c(c3)OCO4)nc2n1	x	u	-2.7%[0.365 µM]
CCS(=O)(=O)NCCNc1ccc([N+](=O)[O-])cc1	4.6%	-2.2%	6.3%
CN1CCN(C2=Cc3ccccc3Sc3cc(F)c(F)cc32)CC1	7.94µM*	-0.3%	7.94µM*
[NH-]c1ncnc2c1N=C[N+]2=CC=CCO	12.4%	x	2.5%
COc1cccc(NC(=O)[C@@H](NC(=O)N2CCn3c2nc2ccccc23)C(C)C)c1	-4.4%	x	12.0%
CCc1ccc(OCC(=O)NNC(=S)NC(=O)C2CC2)c(Br)c1	-17.5%	x	u
CCN(CC)C(=O)C(Cc1ccccc1)N1C(=O)c2ccccc2C1=O (configuration not stated)	7.2%	13.4%	0.9%
COCCC(=O)N1CCC(Oc2ccc(C(=O)NCc3cccc(C)n3)cc2)CC1	-4.5%	x	-3.7%
Cc1ccc(-c2cc(C(=O)N/N=C/c3c[nH]c4ccccc34)[nH]n2)cc1	u	0.5%	18.8%
O=S(=O)(Cc1ccccc1Cl)NCc1ccccc1	2.3%	3.9%	u
S=C1NCN(Cc2ccco2)CN1CCc1ccccc1	11.2µM*	x	2.24µM*
c1ccc(-c2cn(-c3ccccc3)c3[n+]2CCCS3)cc1	-11.6%	x	18.3%
Nc1ccc(S(=O)(=O)N2CCCC2C(=O)O)cc1 (configuration not stated)	-10.2%	x	3.9%
Cc1cccc(NC(=S)NCCO)c1C	-5.1%	-2.1%	-15.5%
O=C(CSc1ncccc1C(=O)O)NC12CC3CC(CC(C3)C1)C2	-5.2%	0.9%	11.9%
CCOc1cc(/C=N/n2c(C)nnc2C)ccc1O	0.5%	x	0.4%
C=CC[C@@H]1/C=C(\C)C[C@H](C)C[C@H](OC)[C@H]2O[C@@](O)(C(=O)C(=O)N3CCCC[C@H]3C(=O)O[C@H](/C(C)=C/[C@@H]3CC[C@@H](O)[C@H](OC)C3)[C@H](C)[C@@H](O)CC1=O)[C@H](C)C[C@@H]2OC	-6.3%	x	u
COc1ccccc1C(=O)O/N=C(\N)c1ccccn1	u	x	3.16µM*
Cc1cc(Cl)ccc1NC(=S)NCc1ccc(F)cc1	7.08µM*	x	6.31µM*
CCC1(c2ccc(Cl)cc2)NC(=S)N(c2ccc(C)cc2)N1 (configuration not stated)	1.1%	1.9%	1.78µM*
Cc1cc(C(=O)Nc2c(C)nn(Cc3ccc(Cl)cc3)c2C)no1	-0.7%[10 µM]	-2.1%	38.1%
CC1(C)Cc2noc(N)c2C(C)(C)N1OC(=O)c1ccco1	-1.8%	1.1%	-20.8%
SMILES	Gal4-VP16 FLuc	Luc counter	RORg inh
O=C(CN1CCN(C(=O)c2ccco2)CC1)Nc1ccc(F)cc1F	-14.2%	x	6.0%
S=C(c1cn(CCOc2ccccc2)c2ccccc12)N1CCCC1	-1.8%[0.365 µM]	-0.5%	7.08µM*
O=S1(=O)[C@H]2C[C@@H]3C=C[C@@]2(CN1Cc1ccc(F)cc1)O3	7.2%	x	-0.6%
CCC1CCCCN1S(=O)(=O)c1ccc(NC(=O)c2cccnc2)cc1 (configuration not stated)	-2.6%	x	1.6%
CCn1c(C)c(/C=N/Nc2nc3ccccc3s2)c2ccccc21	u	-5.0%	5.01µM*
CCOC(=O)c1cnc(SC)nc1Oc1cccc(NS(=O)(=O)c2ccc(C)cc2)c1	-3.8%	0.4%	0.9%
Cn1c2ccccc2c(=O)c2ccc(C#Cc3ccccn3)cc21	15.8µM*	x	11.2µM*
Cc1cc(N2CCN(C)CC2)nc2ccc(NC(=S)N3CCCCC3)cc12	3.7%	0.9%	-10.7%
COc1cc(OC)nc(NC(C)=O)n1	-10.7%	-2.9%	-18.3%
O=C(N/N=C/c1c(O)n(-c2ccc(Cl)cn2)c(=O)c2ccccc12)c1ccncc1	-17.8%	1.6%	-14.5%
C=CCC(CC(O)COCCC)C(=O)NNC(=S)Nc1ccccc1 (configuration not stated)	0.794µM*	x	0.282µM*
O=C(O)c1cc(Oc2ccc([N+](=O)[O-])cc2)cc(Oc2ccc([N+](=O)[O-])cc2)c1	2.6%	x	10.4%

From PubChem BioAssay
